Laboratory results as given in PubChem BioAssay AID1159580 (chemical genetic matrix, 2015).
Out of some 5,500 compounds screened, about 2,000 (36%) were called active. Not shown: some 18% with an inconclusive outcome. The list shows a part of the results. Values without a mark were called inactive. Cut-off read from the data, not from the text of the source: active = normalized growth mostly below about 0.91 (no sharp cut-off); inconclusive = no clear call, values can overlap the other calls; inactive = mostly above about 0.92.

Assay: chemical genetic growth profiling, strain panel (AID 1159580);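 note: tested at 20 µM; growth read once vehicle control cultures reached saturation at 30 °C; 1 = growth at the plate median or of vehicle wells; lower values mean less growth of the strain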
Conditions: growth OD

`COc1cc(OC)c2ccc(=O)oc2c1` showed a normalized growth (S. cerevisiae deletion strains, locus YJR075W, strain HOC1, stronger effect = lower value) of 1.01, a normalized growth (S. cerevisiae deletion strains, locus YKL009W, strain mrt4, stronger effect = lower value) of 0.966 and a normalized growth (S. cerevisiae deletion strains, locus YKL068W, stronger effect = lower value) of 1.01. It also gave a normalized growth (S. cerevisiae deletion strains, locus YKL085W, strain MDH1 (second series), stronger effect = lower value) of 1.01, a normalized growth (S. cerevisiae deletion strains, locus YKL085W, strain MDH1, stronger effect = lower value) of 1.01 and a normalized growth (S. cerevisiae deletion strains, locus YKL160W, strain elf1, stronger effect = lower value) of 0.977. For the same compound, the normalized growth (S. cerevisiae deletion strains, locus YKL190W, strain CNB1, stronger effect = lower value) was 1.01, the normalized growth (S. cerevisiae deletion strains, locus YKR001C, strain vps1, stronger effect = lower value) was 0.945 and the normalized growth (S. cerevisiae deletion strains, locus YKR026C, strain gcn3, stronger effect = lower value) was 0.962. It also gave a normalized growth (S. cerevisiae deletion strains, locus YKR091W, strain srl3, stronger effect = lower value) of 0.99, a normalized growth (S. cerevisiae deletion strains, locus YLL001W, strain dnm1, stronger effect = lower value) of 0.94 and a normalized growth (S. cerevisiae deletion strains, locus YLL026W, stronger effect = lower value) of 0.973. For the same compound, the normalized growth (S. cerevisiae deletion strains, locus YLL041C, strain sdh2, stronger effect = lower value) was 0.979, the normalized growth (S. cerevisiae deletion strains, locus YLR027C, strain aat2, stronger effect = lower value) was 0.977 and the normalized growth (S. cerevisiae deletion strains, locus YLR039C, strain RIC1, stronger effect = lower value) was 0.974. The normalized growth (S. cerevisiae deletion strains, locus YLR058C, strain SHM2, stronger effect = lower value) was 1.01, the normalized growth (S. cerevisiae deletion strains, locus YLR102C, strain apc9, stronger effect = lower value) was 1.01 and the normalized growth (S. cerevisiae deletion strains, locus YLR113W, strain HOG1, stronger effect = lower value) was 1.02. For the same compound, the normalized growth (S. cerevisiae deletion strains, locus YLR221C, strain rsa3, stronger effect = lower value) was 0.97, the normalized growth (S. cerevisiae deletion strains, locus YLR258W, strain gsy2, stronger effect = lower value) was 0.952 and the normalized growth (S. cerevisiae deletion strains, locus YLR262C, strain YPT6 (second series), stronger effect = lower value) was 0.97. For the same compound, the normalized growth (S. cerevisiae deletion strains, locus YLR262C, strain YPT6, stronger effect = lower value) was 0.992, the normalized growth (S. cerevisiae deletion strains, locus YLR268W, strain sec22, stronger effect = lower value) was 1.01 and the normalized growth (S. cerevisiae deletion strains, locus YLR320W, strain mms22, stronger effect = lower value) was 0.897. For the same compound, the normalized growth (S. cerevisiae deletion strains, locus YLR330W, strain CHS5, stronger effect = lower value) was 1, the normalized growth (S. cerevisiae deletion strains, locus YLR342W, strain FKS1 (second series), stronger effect = lower value) was 1.03 and the normalized growth (S. cerevisiae deletion strains, locus YLR342W, strain FKS1, stronger effect = lower value) was 0.976. For the same compound, the normalized growth (S. cerevisiae deletion strains, locus YLR357W, strain rsc2, stronger effect = lower value) was 1.05, the normalized growth (S. cerevisiae deletion strains, locus YLR370C, strain arc18, stronger effect = lower value) was 0.981 and the normalized growth (S. cerevisiae deletion strains, locus YLR371W, strain rom2, stronger effect = lower value) was 1.01. The normalized growth (S. cerevisiae deletion strains, locus YLR384C, strain iki3, stronger effect = lower value) was 0.975, the normalized growth (S. cerevisiae deletion strains, locus YLR418C, strain cdc73, stronger effect = lower value) was 1.01 and the normalized growth (S. cerevisiae deletion strains, locus YML016C, strain PPZ1, stronger effect = lower value) was 1. For the same compound, the normalized growth (S. cerevisiae deletion strains, locus YML032C, strain rad52, stronger effect = lower value) was 0.982, the normalized growth (S. cerevisiae deletion strains, locus YML120C, strain ndi1, stronger effect = lower value) was 0.954 and the normalized growth (S. cerevisiae deletion strains, locus YML124C, strain tub3, stronger effect = lower value) was 1.01. The normalized growth (S. cerevisiae deletion strains, locus YMR058W, strain fet3, stronger effect = lower value) was 0.957, the normalized growth (S. cerevisiae deletion strains, locus YMR078C, strain ctf18, stronger effect = lower value) was 0.996 and the normalized growth (S. cerevisiae deletion strains, locus YMR125W, strain sto1, stronger effect = lower value) was 0.993. For the same compound, the normalized growth (S. cerevisiae deletion strains, locus YMR129W, stronger effect = lower value) was 0.988, the normalized growth (S. cerevisiae deletion strains, locus YMR205C, strain PFK2, stronger effect = lower value) was 0.97 and the normalized growth (S. cerevisiae deletion strains, locus YMR223W, strain ubp8, stronger effect = lower value) was 0.976. The normalized growth (S. cerevisiae deletion strains, locus YMR231W, strain pep5, stronger effect = lower value) was 0.965, the normalized growth (S. cerevisiae deletion strains, locus YMR263W, strain SAP30, stronger effect = lower value) was 0.992 and the normalized growth (S. cerevisiae deletion strains, locus YMR307W, strain GAS1, stronger effect = lower value) was 1.02. It also gave a normalized growth (S. cerevisiae deletion strains, locus YNL067W, strain RPL9B, stronger effect = lower value) of 0.989, a normalized growth (S. cerevisiae deletion strains, locus YNL071W, strain lat1, stronger effect = lower value) of 0.953 and a normalized growth (S. cerevisiae deletion strains, locus YNL128W, strain TEP1, stronger effect = lower value) of 1.01. For the same compound, the normalized growth (S. cerevisiae deletion strains, locus YNL153C, strain GIM3, stronger effect = lower value) was 1.01, the normalized growth (S. cerevisiae deletion strains, locus YNL183C, strain NPR1, stronger effect = lower value) was 0.946 and the normalized growth (S. cerevisiae deletion strains, locus YNL209W, strain ssb2, stronger effect = lower value) was 0.98. The normalized growth (S. cerevisiae deletion strains, locus YNL233W, strain BNI4, stronger effect = lower value) was 1, the normalized growth (S. cerevisiae deletion strains, locus YNL248C, strain rpa49, stronger effect = lower value) was 0.872 (active) and the normalized growth (S. cerevisiae deletion strains, locus YNL250W, strain rad50, stronger effect = lower value) was 0.992. It also gave a normalized growth (S. cerevisiae deletion strains, locus YNL271C, strain bni1, stronger effect = lower value) of 0.99, a normalized growth (S. cerevisiae deletion strains, locus YNL298W, strain CLA4, stronger effect = lower value) of 0.973 and a normalized growth (S. cerevisiae deletion strains, locus YNL307C, strain MCK1, stronger effect = lower value) of 0.988. The normalized growth (S. cerevisiae deletion strains, locus YNL322C, strain KRE1 (second series), stronger effect = lower value) was 0.992, the normalized growth (S. cerevisiae deletion strains, locus YNL322C, strain KRE1, stronger effect = lower value) was 1 and the normalized growth (S. cerevisiae deletion strains, locus YNR049C, strain mso1, stronger effect = lower value) was 0.982. It also gave a normalized growth (S. cerevisiae deletion strains, locus YNR052C, strain pop2, stronger effect = lower value) of 0.989, a normalized growth (S. cerevisiae deletion strains, locus YOL006C, strain TOP1, stronger effect = lower value) of 0.921 and a normalized growth (S. cerevisiae deletion strains, locus YOL012C, strain htz1) of 1.64. It also gave a normalized growth (S. cerevisiae deletion strains, locus YOL147C, strain pex11, stronger effect = lower value) of 1, a normalized growth (S. cerevisiae deletion strains, locus YOR001W, strain rrp6, stronger effect = lower value) of 0.963 and a normalized growth (S. cerevisiae deletion strains, locus YOR061W, strain CKA2, stronger effect = lower value) of 1. For the same compound, the normalized growth (S. cerevisiae deletion strains, locus YOR069W, strain VPS5, stronger effect = lower value) was 1.01, the normalized growth (S. cerevisiae deletion strains, locus YOR070C, strain gyp1, stronger effect = lower value) was 0.964 and the normalized growth (S. cerevisiae deletion strains, locus YOR080W, strain dia2, stronger effect = lower value) was 0.969. It also gave a normalized growth (S. cerevisiae deletion strains, locus YOR083W, strain WHI5, stronger effect = lower value) of 0.968, a normalized growth (S. cerevisiae deletion strains, locus YOR106W, strain vam3, stronger effect = lower value) of 0.95 and a normalized growth (S. cerevisiae deletion strains, locus YOR136W, strain idh2, stronger effect = lower value) of 1.01. The normalized growth (S. cerevisiae deletion strains, locus YOR144C, strain elg1, stronger effect = lower value) was 1.01, the normalized growth (S. cerevisiae deletion strains, locus YOR184W, strain ser1, stronger effect = lower value) was 0.949 and the normalized growth (S. cerevisiae deletion strains, locus YOR231W, strain MKK1, stronger effect = lower value) was 0.991. It also gave a normalized growth (S. cerevisiae deletion strains, locus YOR265W, strain rbl2, stronger effect = lower value) of 0.977, a normalized growth (S. cerevisiae deletion strains, locus YOR270C, strain vph1, stronger effect = lower value) of 0.814 and a normalized growth (S. cerevisiae deletion strains, locus YOR290C, strain snf2, stronger effect = lower value) of 0.936. For the same compound, the normalized growth (S. cerevisiae deletion strains, locus YOR316C, strain cot1, stronger effect = lower value) was 0.998, the normalized growth (S. cerevisiae deletion strains, locus YPL051W, strain arl3, stronger effect = lower value) was 0.968 and the normalized growth (S. cerevisiae deletion strains, locus YPL055C, strain LGE1, stronger effect = lower value) was 0.971. The normalized growth (S. cerevisiae deletion strains, locus YPL078C, strain atp4, stronger effect = lower value) was 0.957, the normalized growth (S. cerevisiae deletion strains, locus YPL106C, strain sse1, stronger effect = lower value) was 0.926 and the normalized growth (S. cerevisiae deletion strains, locus YPL240C, strain hsp82, stronger effect = lower value) was 0.985. For the same compound, the normalized growth (S. cerevisiae deletion strains, locus YPL241C, strain CIN2, stronger effect = lower value) was 1, the normalized growth (S. cerevisiae deletion strains, locus YPL256C, strain CLN2, stronger effect = lower value) was 1.05 and the normalized growth (S. cerevisiae deletion strains, locus YPR119W, strain clb2, stronger effect = lower value) was 1. It also gave a normalized growth (S. cerevisiae deletion strains, locus YPR141C, strain kar3, stronger effect = lower value) of 1, a normalized growth (S. cerevisiae deletion strains, locus YPR163C, strain tif3, stronger effect = lower value) of 1.01 and a normalized growth (S. cerevisiae deletion strains, locus YPR167C, strain met16, stronger effect = lower value) of 0.995. It also gave a normalized growth (S. cerevisiae deletion strains, strain wtn01, stronger effect = lower value) of 1 and a normalized growth (S. cerevisiae strains, strain wild type, stronger effect = lower value) of 1.01.
